Assay outcomes (PubChem BioAssay)
FLuc counter: qHTS profiling assay for firefly luciferase inhibitor/activator using purifed enzyme and Km concentrations of substrates (counterscreen for miR-21 project); purified FLuc, Km substrates, luminescence inhibition; Potency, µM (highest dose often 57.5 µM), usual class: inhibitors; 360,000 compounds, 6.9% hits; further: nearly all actives have a fitted effect of over 55% in size
Target sequence (P08659 whole entry, looked up): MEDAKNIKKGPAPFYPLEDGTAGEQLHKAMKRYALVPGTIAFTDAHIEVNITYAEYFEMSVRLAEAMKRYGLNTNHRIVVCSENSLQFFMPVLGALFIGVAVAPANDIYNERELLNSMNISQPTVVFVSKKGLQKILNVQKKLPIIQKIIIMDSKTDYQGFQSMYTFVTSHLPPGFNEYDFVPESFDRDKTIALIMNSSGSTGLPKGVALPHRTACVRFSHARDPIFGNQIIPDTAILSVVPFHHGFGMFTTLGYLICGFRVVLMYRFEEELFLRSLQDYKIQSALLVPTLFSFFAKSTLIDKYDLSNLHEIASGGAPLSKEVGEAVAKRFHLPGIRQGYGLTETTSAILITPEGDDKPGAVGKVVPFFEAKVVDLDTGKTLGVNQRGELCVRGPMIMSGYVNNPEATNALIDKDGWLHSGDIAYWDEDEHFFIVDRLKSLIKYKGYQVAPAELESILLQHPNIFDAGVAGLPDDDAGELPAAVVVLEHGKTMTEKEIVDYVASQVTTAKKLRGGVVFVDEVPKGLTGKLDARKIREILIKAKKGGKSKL
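Biochemical qHTS of compounds, final roughly 60 µM downward over six points, against 10 nM purified firefly luciferase using Km concentrations of substrates (10 uM D-luciferin, 10 uM ATP) in Tris acetate pH 7.5 buffer; luminescence output.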
NPC1 prom act: qHTS Assay for NPC1 Promoter Activators; Potency, µM (doses to about 9.22 µM), hits mostly activators; 320,000 compounds, 2.4% hits; Huh7 NPC1 promoter luciferase reporter, 24 h; further: nearly all actives have a fitted effect of over 60% in size
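Luminescence read-out of NPC1 promoter-driven luciferase in stably transfected Huh7 cells; compounds delivered in DMSO and left 24 h at 37C, 5% CO2, qHTS titration format.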
Rab9 prom act: qHTS Assay for Rab9 Promoter Activators. Huh7 Rab9 promoter-luciferase reporter, luminescence, 24 h. Potency, µM (series often up to 9.22 µM), usual class: activators. 320,000 compounds, 2.8% hits; further: nearly all actives have a fitted effect of over 60% in size
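Using Huh7 cells stably transfected with Rab9 promoter–luciferase, compounds were incubated 24 h at 37 °C, 5% CO2; luciferase luminescence was read 10 min after reagent addition.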
ELG1 genotoxic: qHTS screen for small molecules that induce genotoxicity in human embryonic kidney (HEK293T) cells expressing luciferase-tagged ELG1; 330,000 compounds, 1.3% hits; HEK293T ELG1-luciferase reporter, luminescence, 16 h; Potency, µM (doses to about 46 µM), hits mostly activators; further: nearly all actives have a fitted effect of over 60% in size
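Luminescence read-out: rising ELG1-luciferase signal, reflecting elevated ELG1 protein under genetic stress, flags genotoxic compounds. Cells were treated for 16 hr at 37 °C before ONE-Glo detection.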
SMN2 splice enh: qHTS Assay for Enhancers of SMN2 Splice Variant Expression; HEK293 SMN2-luciferase splicing reporter, luminescence, 30-36 h; Potency, µM (highest dose often 46.1 µM), hits mostly activators; 210,000 compounds, 2.8% hits; further: nearly all actives have a fitted effect of over 55% in size
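HEK293 cells carry an SMN2 […]–luciferase reporter in which exon 7 inclusion puts luciferase in frame. Cells were plated 10-12 h before compound addition, then incubated 30-36 h at 37C. ONE-Glo luminescence was read; sodium butyrate at 4.5 mM final served as control.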
Hits are given with their value; i = inactive; ? = inconclusive; nt = not tested or not shown. An excerpt weighted towards active compounds, which were near 7.4% of everything screened. The call rests on the fitted dose curve; in most records, active means well fitted curve in the direction sought with a large enough effect; inconclusive means small, poorly fitted or top-dose-only effect, or another doubt; inactive means no such curve, though single readings can be large; an effect the other way counts as inactive or inconclusive.

SMILES	FLuc counter	NPC1 prom act	Rab9 prom act	ELG1 genotoxic	SMN2 splice enh
N#CC1=C(N)NC(=S)C(C(N)=O)C1c1ccc([N+](=O)[O-])cc1 (stereo not drawn)	i	i	i	i	i
S=C(N=Nc1ccccc1)NNc1ccccc1	19µM	i	i	i	?
COC(=O)COc1ccc(C)cc1-n1nc2ccccc2n1	i	i	i	i	nt
COc1ccc(C(c2c(O)cc(C)n(Cc3ccco3)c2=O)N2CCN(c3ccccc3)CC2)cc1 (stereo not drawn)	i	nt	nt	nt	nt
Cc1cc(O)c(/C=N/Nc2ccc(F)cc2)c(=O)o1	13µM	i	i	i	i
Cc1cc(C)nc(NC(=O)/C=C/c2cccs2)c1	13µM	?	3.5µM	?	nt
C#CCn1c(=NC(=O)c2cccs2)sc2cccc(OC)c21	?	i	i	?	i
Cc1cccc(C)c1NC(=O)COC(=O)c1cccnc1	i	i	i	i	nt
CC(NC(=O)CCc1nnc(CCCc2ccccc2)o1)c1ccccc1 (stereo not drawn)	?	i	?	?	?
Cn1cc(/C=C2\SC(=O)N(c3ccccc3)C2=O)c2ccccc21	i	3.5µM	4µM	?	?
c1ccc(Cn2c(-c3ccco3)nc3nc4ccccc4nc32)cc1	2.69µM	3.55µM	3.16µM	?	15.8µM
O=C(N/N=C/c1c[nH]c2ccccc12)c1sc2ccccc2c1Cl	12µM	i	?	?	?
O=C1/C(=C/c2ccc([N+](=O)[O-])cc2)Oc2cc(O)ccc21	4.8µM	i	i	i	nt
CC(C)(C=O)C1=CC(=O)c2ccccc2C1=O	?	i	i	i	i
Cc1ccc(C)c(NC(=O)c2cnn(-c3ccccc3)c2C)c1	21µM	i	?	i	nt
Cc1ccc(CNC(=O)CN2C(=O)COc3ccccc32)cc1	i	nt	nt	nt	nt
CC(C)(C)c1ccc(/C=C2\SC(=O)N(CCNC(=O)c3cccc(S(=O)(=O)N4CCOCC4)c3)C2=O)cc1	0.54µM	0.71µM	0.89µM	?	i
c1ccc(OCCSc2nnnn2-c2ccccc2)cc1	2.7µM	2.5µM	0.89µM	3.7µM	16µM
CCc1cc(=O)oc2cc(OC(=O)c3ccco3)ccc12	i	i	i	i	nt
Cc1ccc(Nc2nnc(SCC(=O)Nc3ccc(S(=O)(=O)N4CCOCC4)cc3)s2)cc1	3µM	i	i	?	i
Cc1ccc(C(=O)NNC(=O)c2ccco2)cc1	17µM	?	?	?	13µM
CN1C=CC(=C2C(=O)c3ccccc3C2=O)C=C1	3µM	0.45µM	0.35µM	2.9µM	13µM
Cc1cc(N)c(-n2cc3c(=O)n(C)c(=O)n(C)c3c2)cc1C	17µM	i	?	?	?
O=C(CSc1ncccn1)NN=C1CCCCCC1	i	i	i	i	i
Cc1ccc(/C=C/C(=O)Nc2ccc(S(=O)(=O)Nc3cc(C)nc(C)n3)cc2)cc1	11µM	i	i	i	nt
SMILES	FLuc counter	NPC1 prom act	Rab9 prom act	ELG1 genotoxic	SMN2 splice enh
CC1CN/C(=C\C(=O)c2ccc(Cl)cc2)C(=O)N1 (stereo not drawn)	2.4µM	0.4µM	0.5µM	?	3.2µM
COc1ccc(OC)c(NC(=O)c2ccc(OCC(=O)N3CCOCC3)c(OC)c2)c1	i	i	i	i	nt
Clc1ccc(-c2cnc(Oc3ccccc3)nc2)cc1	2.69µM	0.794µM	2.82µM	?	14.1µM
CN1/C(=C\C=C2/C(=O)Oc3ccccc3C2=O)C(C)(C)c2ccccc21	?	?	2.8µM	?	?
Cc1cc(-c2ccccc2)nc(N/N=C/c2ccco2)n1	12µM	?	?	i	i
COc1ccccc1NS(=O)(=O)c1cccc(C(=O)N/N=C(\C)c2ccc3c(c2)OCCO3)c1	15µM	i	i	i	i
COC(=O)CCC(=O)c1oc2ccc(OC)cc2c1N	3.4µM	2.5µM	4.5µM	3.7µM	?
Cc1ccc(CSCc2nc3ccccc3[nH]2)cc1	?	i	i	i	i
COc1ccc(-c2nnc(SC(C)C(=O)NNC(=O)c3ccc(C)cc3)o2)cc1 (stereo not drawn)	i	i	i	i	i
C=CCOc1ccc(C=Nc2ccc(OC)cc2)c(O)c1	8.5µM	i	i	i	nt
COC(=O)C(C)N1C(=O)S/C(=C\c2cc(C)n(-c3ccccn3)c2C)C1=O (stereo not drawn)	2.7µM	2µM	2µM	1.6µM	i
O=C(NC(=S)Nc1ccc2c(c1)OCCO2)c1ccccc1F	5.4µM	2.5µM	1.3µM	?	?
C/C=C/c1ccccc1OCc1ccc(C(=O)O)o1	i	i	i	i	nt
Cn1nc(C(F)(F)F)c(-c2cccc(C(F)(F)F)c2)c1NC(=O)CSCC(=O)O	i	i	i	i	nt
Cc1ccc(Cn2ccc(-c3cnc(-c4ccccc4)s3)n2)cc1	10.7µM	?	?	?	i
COc1ccc(-c2nc(CSCC(=O)NCCc3ccccc3)c(C)o2)cc1	?	nt	nt	nt	i
C/C(=N/NC(=O)c1cnccn1)c1cccs1	15µM	2µM	?	?	8.9µM
CSc1ccc(Cl)c(C(=O)Nc2nccs2)c1	i	i	i	i	nt
COc1ccc2oc(-c3cccc(NC(=O)c4cc([N+](=O)[O-])ccc4N4CCOCC4)c3)nc2c1	?	nt	nt	nt	i
Cc1ccc(NC(=O)c2cc(S(=O)(=O)N3CCc4ccccc43)ccc2F)cc1Cl	i	nt	nt	nt	nt
N#Cc1ccc(C(=O)CSc2n[nH]c(=O)n2Cc2ccco2)cc1	i	i	i	i	nt
CCOC(=O)c1cnc2c(ccc3ccccc32)c1Nc1ccccc1OCC	i	nt	nt	nt	i
CC(/C=C1\SC(=S)N(CCCC(=O)Nc2ccc(C(=O)O)cc2)C1=O)=C\c1ccccc1	13µM	i	i	i	i
O=C(NCCc1cccnc1)c1cc(COc2ccc(F)cc2Cl)on1	19µM	i	i	i	nt
CCn1c(C)cc(C(=O)CN2C(=O)c3ccccc3S2(=O)=O)c1C	nt	?	?	i	nt
SMILES	FLuc counter	NPC1 prom act	Rab9 prom act	ELG1 genotoxic	SMN2 splice enh
C/C(=N\Nc1cc(C)nc(NCc2ccccc2)n1)c1cccc([N+](=O)[O-])c1	12µM	i	i	i	nt
C[C@@H](C(=O)Nc1ccc2ccccc2c1)[C@H]1C[C@]1(C)[C@H](NC(=O)c1ccccc1)c1ccccc1	nt	nt	nt	nt	i
O=c1c2ccccc2oc2nc(-c3ccco3)n(CCc3ccccc3)c(=O)c12	i	i	i	i	i
COCCCNc1ncnc2c1nnn2C	i	nt	nt	nt	nt
Clc1ccccc1/C=C/c1nc(-c2cccnc2)no1	1.7µM	1.3µM	0.63µM	?	nt
O=C1NN(c2ccc(F)cc2)C(=O)/C1=C/c1cccs1	24µM	i	i	i	nt
COc1ccc(NC(=O)c2cccc(NC(=O)c3ccccc3)c2)c(OC)c1	19µM	i	i	i	nt
O=C(O)Cn1nc(-c2ccccc2)cc1-c1ccccc1	i	i	i	i	nt
COc1cc2nc(Nc3ccc(C)c(C)c3)nc(N)c2cc1OC	?	i	i	i	i
CC(C)NC(=O)c1onc(CSc2ccc(F)cc2)c1C(=O)NC(C)C	i	i	i	i	nt
